PABP1 MLLE inh: inhibitors of PABP1 MLLE–PAM2 peptide binding, primary screen, biochemical, fluorescence polarization, FITC-PAM2, GST-MLLE; 360,000 tested, 0.36% active; inhibition, % at 20 µM; Polyadenylate-binding protein 1 (Homo sapiens), P11940; in the data active = inhibition above about 35%, passing the limit was not always enough
eIF4E-4G inh: eIF4E–eIF4G protein interaction inhibitors, primary screen, biochemical, uHTS, TR-FRET, eIF4GI fragment; Eukaryotic translation initiation factor 4E (Mus musculus) + Eukaryotic translation …; TR-FRET eIF4E-eIF4GI(517-606) binding, 2 h; inhibition, % at 21.7 µM; 220,000 tested, 0.37% active;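 active = inhibition above about 30%, limit read from the data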
eIF4H FP inh: human eIF4H binding inhibitors, primary screen, translation initiation inhibitor project, biochemical, uHTS, fluorescence polarization; AID 2012, 2009; inhibition, % at 35 µM; 290,000 tested, 0.94% active; eIF4H fluorescence polarization binding assay; Eukaryotic translation initiation factor 4H (Homo sapiens), Q15056;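 also: calls also rest on retests at 20 µM and on dose response follow-up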
14-3-3 Bad PPI: inhibitors of 14-3-3 zeta/Bad binding, primary screen, biochemical, TR-FRET, bovine 14-3-3 zeta; 14-3-3 protein zeta/delta (Bos taurus), P63103; TR-FRET 14-3-3zeta/Dy647-pBad peptide displacement, 1 h; inhibition, % at 21.7 µM; 220,000 tested, 0.71% active;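 active = inhibition above about 70%, limit read from the data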
Target sequence (P63103 whole entry, looked up): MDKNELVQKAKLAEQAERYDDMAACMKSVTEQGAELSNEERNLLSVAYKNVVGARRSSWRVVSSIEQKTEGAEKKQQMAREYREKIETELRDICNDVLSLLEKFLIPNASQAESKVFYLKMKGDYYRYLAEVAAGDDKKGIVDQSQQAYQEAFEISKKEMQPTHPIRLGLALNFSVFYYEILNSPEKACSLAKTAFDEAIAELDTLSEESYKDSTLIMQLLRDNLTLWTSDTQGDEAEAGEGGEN
PABP polyA inh: PABP poly(A) RNA binding inhibitors, primary screen, biochemical, fluorescence polarization, uHTS; Polyadenylate-binding protein 1 (Homo sapiens), P11940; calls only at 35 µM; 290,000 tested, 1% active;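 also: calls also rest on retests at 20 µM and on dose response follow-up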
Numbers stand for hits; - = inactive; ? = inconclusive; . = no result shown; + = active, no number; [ ] = dose if it differs, or a comment. Compounds with a hit are over-represented: about 1.9% of the library has one in this group of screens. Unless noted, no rule for the calls is given here.

SMILES	PABP1 MLLE inh	eIF4E-4G inh	eIF4H FP inh	14-3-3 Bad PPI	PABP polyA inh
C=CCNc1nc(NCc2ccc(N(C)C)cc2)c2sc(-c3ccccc3)cc2n1	-	.	.	.	.
COc1ccccc1NC(=O)N(C)C[C@@H]1OCc2cnnn2CCCC(=O)N([C@@H](C)CO)C[C@H]1C	-	.	.	.	.
Nc1ccc(O)c2c1C(=O)c1ccccc1C2=O	86.7	30.7[fluorescence artefact?]	-	-	-
CCCCCCCc1c(O)nc(SCC(=O)O)[nH]c1=O	-	-	-	-	-
CC1CCN(C(=O)c2[nH]cnc2C(=O)N[C@@H](C)c2ccccc2)CC1	-	.	.	.	.
Cc1ccc(CNc2ccc([N+](=O)[O-])cc2C(N)=O)cc1	-	.	.	.	.
COc1cc2[nH]c(=S)n(Cc3ccco3)c(=O)c2cc1OC	-	-	52	-	+
Cc1cc(C)n(CC2CC(=O)N(c3ccc(F)c(Cl)c3)C2=O)n1 (centres undefined)	-	-	-	-	-
Cc1cccc(N2CC(O)(c3cccs3)[N+]3=C2CCCCC3)c1 (centres undefined)	-	-	-	83	-
O=C(NCCc1ccccn1)/C(=C/c1ccco1)NC(=O)c1ccccc1	-	-	-	-	-
COc1ccc(NC(=O)CN2C(=O)/C(=C3\SC(=S)N(CCC(=O)O)C3=O)c3ccccc32)cc1	-	.	-	.	-
CCOC(=O)C(CC)Sc1ccc2nnc(CCNS(=O)(=O)c3ccccc3)n2n1 (centres undefined)	-	-	-	-	-
COc1ccccc1OCCC(=O)Nc1cccc(S(=O)(=O)N2CCOCC2)c1	-	.	.	.	.
CC(=O)Nc1ccc(S(=O)(=O)N2CCN(Cc3csc(C)n3)CC2)cc1	-	.	-	.	-
C#CCOCCOCCOCCNc1nc(N2CCN(C(=O)Cn3cc(CC(C)O)nn3)CC2)nc(N2CCN(C(=O)[C@H](CCCCN)n3cc(CCC(=O)O)nn3)CC2)n1 (some centres undefined)	-	-	-	72	-
COC(=O)Cc1ccc(NC(=O)c2ccc3c(c2)C(=O)N(Cc2ccco2)C3=O)cc1	-	.	-	.	-
O=C(c1cc([N+](=O)[O-])[nH]n1)N1CCSCC1	-	-	-	-	-
CCOC(=O)CSc1nc2c(sc(=S)n2-c2ccccc2OC)c(=O)n1Cc1ccco1	38	-	-	-	-
COc1ccccc1C(=O)Nc1cccc2cccnc12	-	.	-	.	-
Cc1ccc(Oc2c(C(N)=O)cc([N+](=O)[O-])cc2[N+](=O)[O-])cc1	-	40[fluorescence artefact?]	-	-	-
CCOc1ccccc1N1CCN(CC(=O)N(CC(C)C)c2c(N)n(CC(C)C)c(=O)[nH]c2=O)CC1	-	-	9.0	-	+
O=C(O)c1ccccc1NC(=S)NC(=O)c1cccc2ccccc12	-	-	-	-	-
COc1cccc2sc(Nc3nc4ccc(NC(C)=O)cc4s3)nc12	-	-	-	80.1[fluorescence artefact?]	-
CC(=O)c1ccc(NC(=O)CN(C)CC(=O)Nc2cccc(F)c2)cc1	-	-	-	90.4	-
O=C(N/N=C/c1ccc(N2CCOCC2)cc1)c1ccccc1OCCOc1ccccc1	-	-	104	-	+
SMILES	PABP1 MLLE inh	eIF4E-4G inh	eIF4H FP inh	14-3-3 Bad PPI	PABP polyA inh
COc1ccc(OC)c(CN2CCN(C(=O)CN3C(=O)NC4(CCCC4)C3=O)CC2)c1	-	.	.	.	.
COC(=O)C(C(=O)OC)c1ccccc1[N+](=O)[O-]	-	-	-	-	-
CCCn1c(SCC(=O)NC(=O)NCc2ccco2)n[nH]c1=O	.	-	74.0	-	+
CCOC(=O)c1cnc2ccc(Cl)cc2c1NCCN(C)C	42	-	?	-	-
CCC(CC)C(=O)Oc1c(Sc2ccccc2[N+](=O)[O-])c(C)nn1C(C)(C)C	-	-	-	-	-
CC(=O)N(c1cccc(Cl)c1)c1nc(C)cc(C)c1C#N	-	-	-	-	-
Cc1ccc(NC(=S)Nc2ccc3[nH]c(=O)[nH]c3c2)cc1C	42.8	-	-	-	-
O=C(CNC(=O)/C=C/c1ccco1)N=Nc1c(O)[nH]c2ccccc12	-	.	88	.	+
Cn1c(=O)[nH]c(=O)c2c1nc(N1CCCCC1)n2CCCSc1nnnn1-c1ccccc1	-	-	+	-	+
O=[N+]([O-])c1cc(-c2ccccc2)cc([N+](=O)[O-])c1O	-	.	.	.	.
CCOC(=O)CSc1nc2c(sc(=S)n2-c2ccccc2OC)c(=O)n1-c1ccccc1OC	-	.	-	.	-
NC(=O)c1cc2c3ccccc3ccn2c1-c1ccccc1	46	-	?	-	?
CC(C)c1ccc(O)c(NC(=S)NC(=O)c2ccc3c(c2)OCO3)c1	47	.	-	.	-
O=C(Nc1ccccc1N1CCCC1)c1cc2ccccc2o1	40.7	-	-	-	-
Cc1ccc(-c2nc(SCC(=O)N(C)c3c(N)n(Cc4ccccc4)c(=O)[nH]c3=O)n[nH]2)cc1	-	.	106	.	+
COc1cc(OC)c(OC)cc1CNCc1ccco1	-	.	-	.	-
CC1(c2ccccc2)CC(C)(C)N2C(=O)Cc3cccc1c32 (centres undefined)	-	-	-	-	-
Cc1cc2ccccc2n1CCNC(=O)c1cccs1	-	-	42	-	+
CCOC(=O)c1c(-c2ccc(F)cc2)csc1NC(=O)C1CC=CCC1C(=O)O (centres undefined)	-	-	?	-	?
CN(C)CCN(Cc1ccc(Cl)cc1)c1ccccn1	-	-	-	-	-
CN(c1ccccc1C(=O)NCc1ccco1)S(C)(=O)=O	-	-	55.0	-	+
CC1CCCN(C(=O)/C(=C/c2ccco2)NC(=O)c2ccccc2)C1 (centres undefined)	-	.	-	.	-
Cc1ccc(C(=O)Nc2ccccc2N2CCCC2)cc1	-	.	82.6	.	+
CC1(C)Cc2c(c(-c3ccco3)[nH]c(=O)c2C#N)CS1	61	-	-	-	-
Cc1ccc(SCc2cc(=O)c3c(=O)n(-c4ccccc4)[nH]c3[nH]2)cc1	-	-	-	-	+
SMILES	PABP1 MLLE inh	eIF4E-4G inh	eIF4H FP inh	14-3-3 Bad PPI	PABP polyA inh
O=C(c1ccc(F)cc1)C(CCCCCC(CN1CCOCC1)C(=O)c1ccc(F)cc1)CN1CCOCC1 (centres undefined)	.	-	-	70	-
CC(=O)C1=C(O)C(=O)N(c2ccc(S(=O)(=O)Nc3nccs3)cc2)C1c1ccc(F)cc1 (centres undefined)	-	-	-	-	-
CCCc1nc2ccc(Cl)cn2c1Cc1ccsc1	44	.	.	.	.
CSc1ncccc1C(=O)Nc1cccc(S(=O)(=O)N(C)c2ccccc2)c1	-	.	.	.	.
C=CCN1C(=O)/C(=C2/Sc3ccccc3N2CCCS(=O)(=O)O)SC1=S	41	-	-	72	-
CCOC(=O)C1CCCN(C(=O)c2cc(F)cc(F)c2)CC1 (centres undefined)	-	.	.	.	.
Cc1cc(NC(=O)c2noc3c2CCc2ccccc2-3)n(-c2ccccc2)n1	-	76[fluorescence artefact?]	-	-	-
CC(/C=N/n1c(-c2ccncc2)n[nH]c1=S)=C\c1ccco1	-	-	84	-	+

Screening data from PubChem BioAssay.
